Sampled rows, rich in hits. Any-hit rate of the full collection: about 2.9%.
DRD3 antagonist: D3 dopamine receptor (human) antagonism | actives 2.5% (n = 360,000) | P35462 | AID 652054 | max response, negative = inhibition, % | D3R cells, DiscoveRx beta-arrestin luminescence, antagonist mode; active compounds read low; in the data active = max response below about -50%; inconclusive = no clear call, values can overlap the other calls; also: % is scaled to controls: 0 for no effect and ±100 for the full control effect
Target sequence (P35462 whole entry, looked up): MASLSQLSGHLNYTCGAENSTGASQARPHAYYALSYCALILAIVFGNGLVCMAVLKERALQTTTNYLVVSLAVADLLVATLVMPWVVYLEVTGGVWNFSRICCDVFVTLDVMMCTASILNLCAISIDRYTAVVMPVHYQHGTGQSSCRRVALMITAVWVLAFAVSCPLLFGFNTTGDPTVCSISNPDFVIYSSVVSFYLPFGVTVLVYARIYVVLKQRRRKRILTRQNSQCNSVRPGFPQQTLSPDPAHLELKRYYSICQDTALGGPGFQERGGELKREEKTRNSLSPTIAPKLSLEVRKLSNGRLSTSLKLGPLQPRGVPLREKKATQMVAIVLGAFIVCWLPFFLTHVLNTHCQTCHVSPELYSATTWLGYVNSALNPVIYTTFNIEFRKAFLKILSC
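Cells plated overnight at 1500 cells/well, then exposed to library compounds with dopamine controls for 90 minutes at 37 degrees C. DiscoveRx reagent added for 30–60 minutes at room temperature; luminescence read, quantitative HTS format.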
DRD3 agonist: agonists of human D3 dopamine receptor. P35462. D3R DiscoveRx beta-arrestin cells, luminescence, 90 min. max activation, %. actives 0.58% (n = 410,000). AID 652048; in the data active = max activation above about 30%; also: 0% is about no effect
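Agonist mode: compounds and dopamine controls were applied to plated cells for 90 min at 37 degrees C after an overnight attachment at 1500 cells/well. Luminescent read-out followed 30 - 60 minutes at room temperature with DiscoveRx detection reagent.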
a7 integrin act: integrin-mediated muscular dystrophy alleviation activation; Potency, µM (series often up to 38.3 µM), for the others: top-dose activation, hits mostly activators; alpha7betagal myoblasts, beta-gal FDG fluorescence, 48 h; actives 0.064% (n = 350,000); active = well fitted activation curve with a large enough effect; inconclusive = small, poorly fitted or top-dose-only effect; inactive = no such curve, though single readings can be large or run the other way;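 also: potency is read from the fitted curve at half-maximal effect; 100% = response of the positive control SU9516; nearly all actives have a fitted effect of over 60% in size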
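Alpha7betagal+/- myoblasts (passage 13) were plated 16-24 hr, then exposed to compounds (1:260 dilution of DMSO stock) for 48 hours at 37C. After MPER lysis, β-galactosidase reporter activity was read as FDG fluorescence (ex 480/em 540) after 30 minutes.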
Numbers without * were called inactive; [ ] = remark or other dose.

`CCOc1ccccc1CNS(=O)(=O)c1cc2c(cc1C)NC(=O)CO2` gave DRD3 agonist -16.5.
Cc1ccc(NC(=O)C2CCC(CNC(=O)[C@@H]3Cc4ccccc4CN3)CC2)cc1 (some centres undefined) was read as DRD3 antagonist -1.1, DRD3 agonist 3.8 and a7 integrin act -11.6%.
Screening Cc1cc(C)nc(SCCS(=O)(=O)Cc2ccccc2)n1 returned DRD3 antagonist 23.5, DRD3 agonist 1.1 and a7 integrin act -9.1%.
`COc1ccccc1OCC(=O)N/N=C1/C=C(C)CC1` gave DRD3 antagonist -9.4, DRD3 agonist 8.1 and a7 integrin act 10µM*.
For COc1ccccc1OCC(O)COC(N)=O (centres undefined) the results were DRD3 antagonist 4.4 and DRD3 agonist -20.4.
CCN(CC)c1ccc(N=Nc2ncn[nH]2)cc1 was read as DRD3 antagonist inconclusive, DRD3 agonist -12.4 and a7 integrin act -17.8%.
Screening CCCC(CCC)C(=O)Nc1nnc2n1CCS2 returned DRD3 agonist -5.8.
CCCc1nc2c3ccccc3ccn2c1Cc1cccc(F)c1 was read as DRD3 antagonist -89.8* and DRD3 agonist -5.0.
For CCCCNCCOc1ccccc1-c1ccccc1 the results were DRD3 antagonist -98.8*, DRD3 agonist -24.9 and a7 integrin act -9.1%.
`CSc1cccc(NC(=S)N2CCCN(Cc3cccc(Cl)c3)C2)c1` gave DRD3 antagonist inconclusive, DRD3 agonist -15.0 and a7 integrin act -62.1%.
Screening Cc1cnc(CNC(=O)c2ccc3sc([C@@H]4O[C@H](CO)[C@H](O)[C@H](O)[C@H]4O)nc3c2)cn1 returned DRD3 antagonist -50.1* and DRD3 agonist -4.7.
For Cc1ccc(N(CC(=O)N2CCCCCC2)S(C)(=O)=O)cc1 the results were DRD3 antagonist 9.3, DRD3 agonist 2.2 and a7 integrin act -5.7%.
Cc1nn(-c2ccccc2)c2sc(C(=O)NC3CCCCC3)cc12 was read as DRD3 antagonist 1.7, DRD3 agonist -10.0 and a7 integrin act -27.7%.
`Cc1cc(-c2onc(C)c2C(=O)O)no1` gave DRD3 antagonist 9.6, DRD3 agonist 5.9 and a7 integrin act 16.0%.
`CCCCN1CCc2c([nH]c3ccccc23)C1=O` gave DRD3 antagonist -24.3, DRD3 agonist 1.0 and a7 integrin act 17.6%.
Screening CCC1=Nc2cc(C(=O)O)ccc2Sc2ccc(Cl)cc21 returned DRD3 antagonist 13.3, DRD3 agonist -3.0 and a7 integrin act 8.3%.
For Cc1occc1-c1nnc(SCC(=O)Nc2nc3ccccc3s2)o1 the results were DRD3 antagonist -103.4*, DRD3 agonist 23.6 and a7 integrin act -4.7%.
`O=C(COC(=O)C12CC3CC(CC(C3)C1)C2)Nc1nc2c(F)c(F)c(F)cc2s1` gave DRD3 antagonist 5.4, DRD3 agonist 8.6 and a7 integrin act -11.4%.
Screening COc1cccc2c1cc1c(=O)n(CC(=O)N3CCN(c4cccc(C)c4C)CC3)nc(C)n12 returned DRD3 antagonist 0.6, DRD3 agonist 70.8* and a7 integrin act 21.0%.
For Cc1cc(NC(=O)Cn2nc(-c3ccccc3F)ccc2=O)ccc1-n1cnnn1 the results were DRD3 antagonist 2.7, DRD3 agonist -9.2 and a7 integrin act -0.5%[7.66 µM].
`Cc1cc2oc(=O)cc(CN3CCCCC3)c2cc1O` gave DRD3 antagonist -13.4, DRD3 agonist -3.7 and a7 integrin act 8.6%.
Screening Cn1c(=O)[nH]c(=O)c2c1nc(SCCN1CCOCC1)n2CCCc1ccccc1 returned DRD3 antagonist -5.4, DRD3 agonist 0.7 and a7 integrin act 4.1%.
Screening CC1(c2nnc(Cc3ccccc3)o2)CC(c2ccccc2[N+](=O)[O-])=NO1 (centres undefined) returned DRD3 antagonist -13.1, DRD3 agonist 0.0 and a7 integrin act -3.2%.
`c1ccc(-c2cc3c(N4CCOCC4)ncnc3s2)cc1` gave DRD3 antagonist 39.5, DRD3 agonist 4.6 and a7 integrin act 0.0%.
Cc1ccc(C(=O)NCCN2CCC(n3c(=O)[nH]c4ccccc43)CC2)cc1C was read as DRD3 antagonist -110.8* and DRD3 agonist -16.9.
Screening COc1cc(/C=C2/C(=O)NN(c3ccc(C)c(Cl)c3)C2=O)cc([N+](=O)[O-])c1O returned DRD3 antagonist -23.1, DRD3 agonist -9.0 and a7 integrin act -10.6%.
Screening COc1ccc(C2=NOC(Cn3nc(-c4ccccc4)cc3C(=O)NCc3cccc(Br)c3)C2)cc1 (centres undefined) returned DRD3 antagonist 33.0, DRD3 agonist 34.3* and a7 integrin act -28.9%.
`CCOC(=O)N1CCN(c2nc(-c3ccco3)cc(C(F)(F)F)n2)CC1` gave DRD3 antagonist 1.5, DRD3 agonist 3.3 and a7 integrin act 2.2%.
O=C(NNC1CC(=O)N(c2ccc(F)cc2)C1=O)c1cccnc1 (centres undefined) was read as DRD3 antagonist -14.4, DRD3 agonist 2.9 and a7 integrin act inconclusive.
For COc1ccccc1CN1CC(C(=O)NCc2ncccc2C)CCC1=O (centres undefined) the results were DRD3 antagonist -10.1, DRD3 agonist 2.9 and a7 integrin act -6.1%.
`CCOC(=O)c1cnc2ccc(OCC)cc2c1N1CCN(c2ccccc2OC)CC1` gave DRD3 antagonist 69.3, DRD3 agonist 34.2* and a7 integrin act -24.2%.
CCc1ccc(C(=O)/C=C2\Sc3ccccc3NC2=O)cc1 was read as DRD3 antagonist -147.0*, DRD3 agonist -10.4 and a7 integrin act 9.6%.
For O=C(NC1CCCCC1)N1CCc2ccccc21 the results were DRD3 antagonist 13.6, DRD3 agonist 0.3 and a7 integrin act 4.3%.
Screening O=C(C1=C[C@H](c2csc3ccccc23)C[C@H](OCc2ccc(CO)cc2)O1)N1CCOCC1 returned DRD3 antagonist 19.9, DRD3 agonist 2.4 and a7 integrin act 17.3%.
`CC1CCC(C(C)C)C(OC(=O)Cn2c(-c3ccc(F)cc3)[n+](C)c3ccccc32)C1` (centres undefined) gave DRD3 antagonist -72.1*, DRD3 agonist -13.8 and a7 integrin act -56.7%.
For O=C(C1CCCN(S(=O)(=O)c2ccc(F)cc2)C1)N1CCOCC1 (centres undefined) the results were DRD3 antagonist 12.4, DRD3 agonist 7.7 and a7 integrin act 8.6%.
For S=c1[nH]nc(Nc2ccc(Cl)cc2)s1 the results were DRD3 antagonist 101.7, DRD3 agonist -3.1 and a7 integrin act 33.5%.
COc1cccc(NC(=S)N2CCCN(Cc3ccc(F)cc3)C2)c1 was read as DRD3 antagonist inconclusive, DRD3 agonist -13.9 and a7 integrin act 27.2%.
N#Cc1c(-c2ccccc2)cc(-c2ccccc2)nc1SCc1nnc(-c2ccccc2)o1 was read as DRD3 antagonist 7.5, DRD3 agonist 0.8 and a7 integrin act inconclusive.
`CC(C)OCCCNC(=O)c1ccc(Br)cc1` gave DRD3 antagonist 20.9, DRD3 agonist 1.8 and a7 integrin act -8.9%.
`Cc1ccc(Cl)c(OCCN2CCc3ccccc3C2)c1` gave DRD3 antagonist -60.4*, DRD3 agonist 7.3 and a7 integrin act -16.1%.
For O=C1C(Cl)=C(Nc2ccccc2)C(=O)c2ccccc21 the results were DRD3 antagonist -73.9*, DRD3 agonist -49.3 and a7 integrin act -61.1%.

Screening data from PubChem.
